# In the supplement of paper PMC10849652:
# About 7,900 targets were measured; listed, in parts, are those with a hit and a random draw of the rest. About 0.6% of all pairs of compound and target were hits. Values without a mark were called inactive.
# Key:
# Test in all cases: log2 fold change, soluble protein after heating vs DMSO (PISA); higher = thermal stabilisation; K562 cells, 10 uM, 30 min; active = over 0.2 and 3.5 SD of the protein, either way, in both replicates (recomputed)
# saracatinib = compound: CN1CCN(CCOc2cc(OC3CCOCC3)c3c(Nc4c(Cl)ccc5c4OCO5)ncnc3c2)CC1 [saracatinib]
# Summary of the method: (§1)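 K562 cells at 2×10^6 cells/mL were treated for 30 min with 10 μM compound, and aliquots were heated for 3 min over 48°C-58°C before pooling. Extraction used PBS with 0.5% NP-40 at 4°C, and soluble protein was the supernatant after 21,000xg for 90 min, measured by TMTpro 16plex LC-MS/MS with channel sums equalised. Thermal stability values, relative to control samples and from duplicates, are log2 fold changes.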
# sotrastaurin = compound: CN1CCN(c2nc(C3=C(c4c[nH]c5ccccc45)C(=O)NC3=O)c3ccccc3n2)CC1 [sotrastaurin]
# Summary of the method: as §1
# alvocidib = compound: CN1CC[C@H](c2c(O)cc(O)c3c(=O)cc(-c4ccccc4Cl)oc23)[C@H](O)C1 [alvocidib]
# Summary of the method: as §1
# Tubastatin A = compound: CN1CCc2c(c3ccccc3n2Cc2ccc(C(=O)NO)cc2)C1 [Tubastatin A]
# Summary of the method: as §1
# [1] = compound: CNC(=O)C1=CC=CC=C1NC2=NC(=NC=C2Cl)NC3=C(C=C(C=C3)N4CCOCC4)OC
# Summary of the method: as §1
# defactinib = compound: CNC(=O)c1ccc(Nc2ncc(C(F)(F)F)c(NCc3nccnc3N(C)S(C)(=O)=O)n2)cc1 [defactinib]
# Summary of the method: as §1
# rucaparib = compound: CNCc1ccc(-c2[nH]c3cc(F)cc4c3c2CCNC4=O)cc1 [rucaparib]
# Summary of the method: as §1
# [2] = compound: CNc1nc(-c2ccc3c(N)n[nH]c3c2)cc(N2C[C@@H](C(=O)NC3CCCCC3)CC[C@H]2C)n1
# Summary of the method: as §1
# encorafenib = compound: COC(=O)N[C@@H](C)CNc1nccc(-c2cn(C(C)C)nc2-c2cc(Cl)cc(NS(C)(=O)=O)c2F)n1 [encorafenib]
# Summary of the method: as §1
# [3] = compound: COC(=O)[C@H](CCSC)NC(=O)C1=C(C=C(C=C1)NC[C@H](CS)N)C2=CC=CC=C2
# Summary of the method: as §1
# Chain of UniProt O14929 (O14929 whole entry, looked up): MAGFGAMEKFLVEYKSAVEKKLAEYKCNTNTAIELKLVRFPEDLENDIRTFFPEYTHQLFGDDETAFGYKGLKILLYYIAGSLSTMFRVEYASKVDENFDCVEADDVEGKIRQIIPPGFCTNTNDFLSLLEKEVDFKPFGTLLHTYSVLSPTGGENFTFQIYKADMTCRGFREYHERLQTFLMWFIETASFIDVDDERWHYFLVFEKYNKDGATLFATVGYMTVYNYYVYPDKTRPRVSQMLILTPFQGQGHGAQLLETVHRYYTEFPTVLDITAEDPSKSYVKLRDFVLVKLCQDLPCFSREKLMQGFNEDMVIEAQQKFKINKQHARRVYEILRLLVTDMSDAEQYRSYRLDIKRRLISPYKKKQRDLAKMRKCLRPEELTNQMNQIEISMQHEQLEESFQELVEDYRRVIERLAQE
# Chain of UniProt P29084 (P29084 whole entry, looked up): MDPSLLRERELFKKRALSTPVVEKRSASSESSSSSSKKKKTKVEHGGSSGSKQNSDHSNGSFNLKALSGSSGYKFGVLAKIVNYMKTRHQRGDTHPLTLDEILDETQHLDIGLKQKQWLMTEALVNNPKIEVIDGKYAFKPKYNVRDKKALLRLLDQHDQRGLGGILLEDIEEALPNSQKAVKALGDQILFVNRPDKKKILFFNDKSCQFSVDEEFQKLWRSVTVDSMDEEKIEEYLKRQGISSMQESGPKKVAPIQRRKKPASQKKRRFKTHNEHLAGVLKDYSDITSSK
# Chain of UniProt P15976 (P15976 whole entry, looked up): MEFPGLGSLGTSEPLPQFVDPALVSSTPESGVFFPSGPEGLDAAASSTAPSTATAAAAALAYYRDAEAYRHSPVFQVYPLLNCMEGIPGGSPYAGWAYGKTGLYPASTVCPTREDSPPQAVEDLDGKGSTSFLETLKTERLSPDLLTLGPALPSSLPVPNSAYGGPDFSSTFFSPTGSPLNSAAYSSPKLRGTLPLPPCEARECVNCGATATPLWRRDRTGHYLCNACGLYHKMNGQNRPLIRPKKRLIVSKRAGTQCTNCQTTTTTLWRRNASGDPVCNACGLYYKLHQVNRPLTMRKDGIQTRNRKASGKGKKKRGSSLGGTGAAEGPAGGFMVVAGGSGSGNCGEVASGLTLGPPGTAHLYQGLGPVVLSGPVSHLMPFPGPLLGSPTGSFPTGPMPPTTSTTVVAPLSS
# Chain of UniProt P05114 (P05114 whole entry, looked up): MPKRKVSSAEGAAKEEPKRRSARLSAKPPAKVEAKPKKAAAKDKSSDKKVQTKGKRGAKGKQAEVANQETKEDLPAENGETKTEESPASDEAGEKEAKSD
# Chain of UniProt Q7Z4Q2 (Q7Z4Q2 whole entry, looked up): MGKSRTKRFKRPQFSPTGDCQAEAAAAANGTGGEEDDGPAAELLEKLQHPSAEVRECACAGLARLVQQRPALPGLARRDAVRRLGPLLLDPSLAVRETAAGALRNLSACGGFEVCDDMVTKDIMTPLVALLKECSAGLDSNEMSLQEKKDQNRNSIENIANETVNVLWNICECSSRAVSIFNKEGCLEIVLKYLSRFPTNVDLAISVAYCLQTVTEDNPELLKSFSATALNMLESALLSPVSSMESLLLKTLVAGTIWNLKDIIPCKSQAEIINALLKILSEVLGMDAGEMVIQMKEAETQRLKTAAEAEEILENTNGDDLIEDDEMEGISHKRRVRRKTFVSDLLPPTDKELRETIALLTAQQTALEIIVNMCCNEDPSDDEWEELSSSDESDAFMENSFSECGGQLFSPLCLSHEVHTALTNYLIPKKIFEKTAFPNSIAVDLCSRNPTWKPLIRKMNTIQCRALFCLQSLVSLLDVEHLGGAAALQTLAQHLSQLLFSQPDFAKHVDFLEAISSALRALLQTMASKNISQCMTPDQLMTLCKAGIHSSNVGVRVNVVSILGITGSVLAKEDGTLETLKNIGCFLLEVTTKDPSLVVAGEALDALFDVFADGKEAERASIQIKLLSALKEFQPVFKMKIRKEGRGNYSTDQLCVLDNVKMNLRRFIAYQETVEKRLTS
# Chain of UniProt Q8WXD5 (Q8WXD5 whole entry, looked up): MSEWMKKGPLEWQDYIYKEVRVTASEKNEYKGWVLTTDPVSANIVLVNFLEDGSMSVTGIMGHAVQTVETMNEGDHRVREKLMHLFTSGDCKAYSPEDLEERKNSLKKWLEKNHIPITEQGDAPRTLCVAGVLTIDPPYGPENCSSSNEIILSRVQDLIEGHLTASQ
# Chain of UniProt Q8IWJ2 (Q8IWJ2 whole entry, looked up): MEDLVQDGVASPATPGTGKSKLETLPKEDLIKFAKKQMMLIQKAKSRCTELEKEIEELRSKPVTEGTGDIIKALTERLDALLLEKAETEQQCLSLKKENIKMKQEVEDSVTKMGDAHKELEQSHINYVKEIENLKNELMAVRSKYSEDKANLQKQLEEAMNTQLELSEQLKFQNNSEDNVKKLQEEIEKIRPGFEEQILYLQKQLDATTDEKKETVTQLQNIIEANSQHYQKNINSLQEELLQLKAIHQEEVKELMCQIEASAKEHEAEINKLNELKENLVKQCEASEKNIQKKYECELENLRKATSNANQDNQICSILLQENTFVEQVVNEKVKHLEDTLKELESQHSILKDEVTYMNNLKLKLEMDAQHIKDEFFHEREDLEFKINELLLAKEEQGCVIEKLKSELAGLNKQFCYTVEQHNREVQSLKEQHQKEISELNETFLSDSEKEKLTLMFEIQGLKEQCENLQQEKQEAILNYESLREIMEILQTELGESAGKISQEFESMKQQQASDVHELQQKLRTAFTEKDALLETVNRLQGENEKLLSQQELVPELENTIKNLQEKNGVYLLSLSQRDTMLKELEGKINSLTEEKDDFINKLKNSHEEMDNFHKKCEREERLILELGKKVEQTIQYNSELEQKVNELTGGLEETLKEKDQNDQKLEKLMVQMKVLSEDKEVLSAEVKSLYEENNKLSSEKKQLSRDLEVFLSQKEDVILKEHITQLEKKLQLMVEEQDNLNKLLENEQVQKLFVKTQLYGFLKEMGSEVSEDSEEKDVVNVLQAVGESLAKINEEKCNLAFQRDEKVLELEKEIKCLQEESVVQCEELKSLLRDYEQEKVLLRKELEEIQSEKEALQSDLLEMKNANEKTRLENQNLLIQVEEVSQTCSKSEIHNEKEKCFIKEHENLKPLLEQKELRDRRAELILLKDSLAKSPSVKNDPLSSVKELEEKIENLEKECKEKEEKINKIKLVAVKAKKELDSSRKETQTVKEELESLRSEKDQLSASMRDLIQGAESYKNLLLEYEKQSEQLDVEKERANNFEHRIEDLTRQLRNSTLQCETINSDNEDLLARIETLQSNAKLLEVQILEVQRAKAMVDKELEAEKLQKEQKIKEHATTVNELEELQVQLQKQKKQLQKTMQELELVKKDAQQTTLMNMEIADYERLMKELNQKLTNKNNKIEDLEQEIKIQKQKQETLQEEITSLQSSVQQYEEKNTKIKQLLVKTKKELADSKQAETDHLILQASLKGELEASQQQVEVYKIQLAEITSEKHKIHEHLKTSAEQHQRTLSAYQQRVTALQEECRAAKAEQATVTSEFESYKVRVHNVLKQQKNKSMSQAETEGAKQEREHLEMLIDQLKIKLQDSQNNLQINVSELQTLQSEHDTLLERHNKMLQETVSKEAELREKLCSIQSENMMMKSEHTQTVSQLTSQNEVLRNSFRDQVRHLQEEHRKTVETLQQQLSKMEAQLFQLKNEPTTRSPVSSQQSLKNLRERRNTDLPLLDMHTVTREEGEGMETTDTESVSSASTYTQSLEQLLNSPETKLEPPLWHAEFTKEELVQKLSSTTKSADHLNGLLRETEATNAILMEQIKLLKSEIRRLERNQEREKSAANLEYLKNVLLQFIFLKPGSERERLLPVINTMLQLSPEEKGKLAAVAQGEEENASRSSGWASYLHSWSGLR
# Chain of UniProt Q9UJ14 (Q9UJ14 whole entry, looked up): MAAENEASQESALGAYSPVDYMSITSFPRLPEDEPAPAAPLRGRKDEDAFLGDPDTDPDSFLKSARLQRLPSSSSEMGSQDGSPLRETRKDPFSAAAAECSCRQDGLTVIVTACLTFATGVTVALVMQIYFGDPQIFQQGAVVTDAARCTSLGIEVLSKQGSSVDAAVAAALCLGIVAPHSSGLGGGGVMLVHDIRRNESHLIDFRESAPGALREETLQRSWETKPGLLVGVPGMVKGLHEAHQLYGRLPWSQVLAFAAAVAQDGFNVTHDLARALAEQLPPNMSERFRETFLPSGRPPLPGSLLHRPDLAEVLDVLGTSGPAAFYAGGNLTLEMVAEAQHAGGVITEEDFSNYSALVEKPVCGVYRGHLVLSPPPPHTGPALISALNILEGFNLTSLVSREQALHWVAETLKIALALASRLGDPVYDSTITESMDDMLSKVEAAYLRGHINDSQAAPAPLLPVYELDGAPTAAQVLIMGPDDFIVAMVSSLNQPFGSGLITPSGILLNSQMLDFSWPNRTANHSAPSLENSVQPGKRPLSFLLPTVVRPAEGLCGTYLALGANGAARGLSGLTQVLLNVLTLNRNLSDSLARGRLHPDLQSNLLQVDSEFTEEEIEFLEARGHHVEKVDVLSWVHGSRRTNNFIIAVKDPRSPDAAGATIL
# Chain of UniProt Q53GQ0 (Q53GQ0 whole entry, looked up): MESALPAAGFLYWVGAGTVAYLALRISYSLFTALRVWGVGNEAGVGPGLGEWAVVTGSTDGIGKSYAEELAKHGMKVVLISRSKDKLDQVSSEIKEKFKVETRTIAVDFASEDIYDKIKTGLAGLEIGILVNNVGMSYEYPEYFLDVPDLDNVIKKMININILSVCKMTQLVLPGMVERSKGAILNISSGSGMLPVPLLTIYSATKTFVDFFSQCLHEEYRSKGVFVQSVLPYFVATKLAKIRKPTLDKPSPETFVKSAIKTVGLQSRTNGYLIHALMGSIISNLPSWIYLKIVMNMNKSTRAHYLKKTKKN
# Chain of UniProt Q53FT3 (Q53FT3 whole entry, looked up): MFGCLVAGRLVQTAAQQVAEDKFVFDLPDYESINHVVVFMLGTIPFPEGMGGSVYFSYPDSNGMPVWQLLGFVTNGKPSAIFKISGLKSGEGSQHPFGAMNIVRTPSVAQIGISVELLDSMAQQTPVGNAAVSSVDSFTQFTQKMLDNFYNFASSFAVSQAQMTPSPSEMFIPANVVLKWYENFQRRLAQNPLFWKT
Target,log2 fold change (saracatinib),log2 fold change (sotrastaurin),log2 fold change (alvocidib),log2 fold change (Tubastatin A),log2 fold change [1],log2 fold change (defactinib),log2 fold change (rucaparib),log2 fold change [2],log2 fold change (encorafenib),log2 fold change [3]
HIKESHI (UniProt Q53FT3),0.03,0.043,-0.068,-0.01,0.046,-0.038,0.029,-0.003,0.024,0.028
GTF2E2 (UniProt P29084),-0.103,-0.163,-0.023,0.054,0.056,-0.085,0.03,0.025,0.145,-0.035
GCDH (UniProt Q92947),0.035,0.07,0,0.004,-0.054,-0.012,0.045,0.009,-0.047,0.008
GPKOW (UniProt Q92917),-0.03,-0.031,-0.188,0.033,-0.107,-0.178,-0.036,0.069,0.034,-0.032
HAT1 (UniProt O14929),0.047,-0.058,-0.209,0.036,0.05,-0.139,-0.066,-0.061,0.064,-0.017
HMGN1 (UniProt P05114),0.024,0.068,0.149,-0.087,0.03,0.09,0.043,-0.064,-0.01,0.011
GHDC (UniProt Q8N2G8),0.003,0.085,-0.029,-0.032,0.014,-0.033,0.006,-0.007,0.001,0.02
GCC2 (UniProt Q8IWJ2),-0.051,-0.077,0.117,0.053,0.061,0.026,0.175,0.031,0.136,-0.049
HEATR3 (UniProt Q7Z4Q2),-0.045,-0.167,-0.128,0.109,-0.054,-0.048,0.081,-0.006,-0.028,-0.006
GYG1 (UniProt P46976),-0.03,-0.425,-0.046,0.033,0.091,-0.042,0.062,0.038,0.083,0.013
GLUD1 (UniProt P00367),0.161,0.14,-0.002,-0.04,0.096,0.041,-0.099,0.089,-0.056,0.002
HIP1R (UniProt O75146),0.051,-0.045,-0.069,0.007,0.037,-0.063,0.018,0.015,-0.019,0.016
GALNT4 (UniProt Q8N4A0),-0.088,-0.029,-0.033,0.046,-0.063,0.016,-0.079,-0.138,0.04,-0.013
FUCA2 (UniProt Q9BTY2),-0.013,-0.021,-0.003,-0.026,0.028,-0.045,-0.139,0.003,0.012,0.038
GATA1 (UniProt P15976),0.097,-0.042,0.128,-0.049,0.104,0.088,0.086,-0.014,0.054,0
GGT7 (UniProt Q9UJ14),0.066,0.051,-0.049,0.053,-0.042,-0.027,-0.038,-0.091,0,-0.011
FARS2 (UniProt O95363),-0.026,-0.003,-0.158,-0.045,0.075,-0.023,-0.026,0.074,0.026,-0.054
GALC (UniProt P54803),0.033,0.047,-0.03,-0.028,-0.003,0.017,-0.091,-0.015,0.024,-0.005
GALK1 isoform 2 (UniProt P51570),0.117,-0.096,-0.035,-0.011,-0.049,-0.032,-0.014,0.055,0.007,-0.006
GEMIN6 (UniProt Q8WXD5),0.063,0.002,-0.028,0.072,0.013,-0.061,0.069,-0.028,-0.04,-0.112
GID4 (UniProt Q8IVV7),0.04,-0.091,-0.006,0.015,-0.038,0.032,0.032,-0.079,-0.072,0.139
FUT8 (UniProt Q9BYC5),-0.095,-0.049,0.055,0.02,0.023,0.049,-0.037,0.017,0.018,0.506 (active)
HSD17B12 (UniProt Q53GQ0),-0.037,0.151,-0.082,-0.007,0.005,-0.024,-0.043,0.038,0.027,0.013
GMEB1 (UniProt Q9Y692),-0.055,-0.06,-0.123,-0.022,0.028,-0.06,-0.047,-0.051,0.043,-0.003
GTF2H3 (UniProt Q13889),-0.099,-0.079,-0.071,0.124,0.008,0.009,0.09,-0.001,-0.073,0.043
HDAC1 (UniProt Q13547),-0.004,-0.026,-0.137,1.52 (active),-0.163,-0.15,0.023,0.04,-0.046,-0.062
GGA2 (UniProt Q9UJY4),-0.054,0.053,-0.034,-0.088,-0.025,0.025,-0.064,-0.054,0.068,0.122
HNRNPH1 (UniProt P31943),-0.018,-0.157,-0.163,0.076,-0.065,-0.278,0.08,0.058,0.114,-0.047
FOXK1 (UniProt P85037),0.214,-1.37 (active),-1.01 (active),-0.112,0.2,-0.941,-0.759,0.615,0.054,-0.111
H2AFX (UniProt P16104),-0.123,0.081,0.249,0.025,-0.003,0.53,0.347,0.089,-0.013,0.233
